# In PubChem BioAssay (EPA / NIEHS):
# Results filed as inconclusive are left out. Calls of active or inactive are those of the source. Rule for the calls, unless noted: active = hit-call score of the fitted dose curve at least 0.9, where 1 is the maximum; inactive = score below 0.9.
# Columns and labels:
# [1] = ATG_DR4_LXR_CIS: Attagene CIS-FACTORIAL HepG2 Assay for human Liver X Receptor (LXR), DR4 submotif (AID 2282929); conditions: HepG2 Attagene DR4 cis-reporter, mRNA transcription; actives raise or lower the signal
# Procedure, shortened: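 Endogenous factor activity at a DR4 cis-element is read as reporter mRNA in transiently transfected HepG2 cells. Exposure lasts 24 h; transcripts are amplified, fluorescently labelled and sized by capillary electrophoresis, with DMSO as baseline.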
# [2] = ATG_AP_1_CIS: Attagene CIS-FACTORIAL HepG2 Assay for human Activator Protein 1 (AP-1) (AID 2282931); conditions: HepG2 Attagene cis-factorial AP-1 reporter mRNA; actives raise or lower the signal
# Procedure, shortened: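 Fluorescence of labelled PCR fragments separated by capillary electrophoresis gives reporter mRNA levels. HepG2 with transfected cis-regulated reporter units, 24 h exposure; DMSO serves as baseline for bidirectional curve fits.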
# [3] = molecular target: Hepatocyte nuclear factor 3-beta (Homo sapiens) (UniProt Q9Y261); experiment: ATG_FoxA2_CIS: Attagene CIS-FACTORIAL HepG2 Assay for human Forkhead box A2 (FOXA2) (AID 2282942); conditions: HepG2 cis-reporter transcription factor activity, 24 h; actives raise or lower the signal
# Chain of Hepatocyte nuclear factor 3-beta (Homo sapiens) (Q9Y261 whole entry, looked up): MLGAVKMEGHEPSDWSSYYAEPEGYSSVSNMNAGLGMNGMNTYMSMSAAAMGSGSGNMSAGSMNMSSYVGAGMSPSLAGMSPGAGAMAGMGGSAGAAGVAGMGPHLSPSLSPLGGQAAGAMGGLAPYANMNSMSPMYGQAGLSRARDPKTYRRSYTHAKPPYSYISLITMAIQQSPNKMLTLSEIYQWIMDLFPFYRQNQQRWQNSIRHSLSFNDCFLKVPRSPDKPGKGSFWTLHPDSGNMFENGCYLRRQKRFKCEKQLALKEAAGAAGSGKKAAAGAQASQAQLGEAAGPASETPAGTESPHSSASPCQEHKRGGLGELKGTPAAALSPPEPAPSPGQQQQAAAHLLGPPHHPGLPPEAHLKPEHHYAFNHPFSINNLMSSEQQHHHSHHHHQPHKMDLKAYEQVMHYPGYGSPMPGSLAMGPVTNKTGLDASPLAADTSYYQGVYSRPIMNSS
# Procedure, shortened: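 Cells: HepG2, transient multiplex reporter transfection. Exposure 24 h. Detection: reporter-specific RT-PCR, fluorescent labelling, restriction digest, capillary electrophoresis. Analysis: bidirectional curve fit, DMSO as negative control.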
# [4] = molecular target: Hypoxia-inducible factor 1-alpha (Homo sapiens) (UniProt Q16665); experiment: ATG_HIF1a_CIS: Attagene CIS-FACTORIAL HepG2 Assay for human Hypoxia Inducible Factor 1 (HIF1A) (AID 2282951); conditions: HepG2 Attagene cis-factorial HIF1a reporter transcription; actives raise or lower the signal
# Chain of Hypoxia-inducible factor 1-alpha (Homo sapiens) (Q16665 whole entry, looked up): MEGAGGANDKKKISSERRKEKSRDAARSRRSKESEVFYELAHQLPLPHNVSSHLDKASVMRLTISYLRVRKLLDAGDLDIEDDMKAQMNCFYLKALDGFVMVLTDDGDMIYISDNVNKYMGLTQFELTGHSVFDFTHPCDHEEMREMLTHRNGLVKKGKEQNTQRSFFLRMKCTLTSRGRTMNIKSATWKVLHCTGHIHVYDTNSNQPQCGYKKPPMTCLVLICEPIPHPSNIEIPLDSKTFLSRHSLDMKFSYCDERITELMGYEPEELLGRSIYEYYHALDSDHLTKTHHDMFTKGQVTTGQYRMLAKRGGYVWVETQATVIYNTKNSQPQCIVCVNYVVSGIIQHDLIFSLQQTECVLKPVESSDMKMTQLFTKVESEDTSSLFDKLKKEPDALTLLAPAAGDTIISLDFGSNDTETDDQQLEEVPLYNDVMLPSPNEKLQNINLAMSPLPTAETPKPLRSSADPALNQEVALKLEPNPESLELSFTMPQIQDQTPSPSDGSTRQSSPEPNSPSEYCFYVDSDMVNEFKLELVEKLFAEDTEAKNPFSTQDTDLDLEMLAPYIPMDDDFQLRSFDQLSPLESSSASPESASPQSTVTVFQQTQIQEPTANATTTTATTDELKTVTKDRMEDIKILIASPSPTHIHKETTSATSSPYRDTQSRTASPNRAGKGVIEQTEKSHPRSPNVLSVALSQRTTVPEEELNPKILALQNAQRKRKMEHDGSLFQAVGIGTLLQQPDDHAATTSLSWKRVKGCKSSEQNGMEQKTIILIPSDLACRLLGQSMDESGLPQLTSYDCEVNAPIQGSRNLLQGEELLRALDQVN
# Procedure, shortened: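 HepG2, transient cis-reporter library, 24 h dosing. RNA → RT (oligo dT) → PCR → 6-FAM primer extension → HpaI → CE. Bidirectional curve fit vs DMSO.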
# [5] = molecular target: Heat shock factor protein 1 (Homo sapiens) (UniProt Q00613); experiment: ATG_HSE_CIS: Attagene CIS-FACTORIAL HepG2 Assay for human Heat Shock Transcription Factor 1 (HSE) (AID 2282953); conditions: HepG2 HSE cis-reporter, Attagene RNA transcription; actives raise or lower the signal
# Chain of Heat shock factor protein 1 (Homo sapiens) (Q00613 whole entry, looked up): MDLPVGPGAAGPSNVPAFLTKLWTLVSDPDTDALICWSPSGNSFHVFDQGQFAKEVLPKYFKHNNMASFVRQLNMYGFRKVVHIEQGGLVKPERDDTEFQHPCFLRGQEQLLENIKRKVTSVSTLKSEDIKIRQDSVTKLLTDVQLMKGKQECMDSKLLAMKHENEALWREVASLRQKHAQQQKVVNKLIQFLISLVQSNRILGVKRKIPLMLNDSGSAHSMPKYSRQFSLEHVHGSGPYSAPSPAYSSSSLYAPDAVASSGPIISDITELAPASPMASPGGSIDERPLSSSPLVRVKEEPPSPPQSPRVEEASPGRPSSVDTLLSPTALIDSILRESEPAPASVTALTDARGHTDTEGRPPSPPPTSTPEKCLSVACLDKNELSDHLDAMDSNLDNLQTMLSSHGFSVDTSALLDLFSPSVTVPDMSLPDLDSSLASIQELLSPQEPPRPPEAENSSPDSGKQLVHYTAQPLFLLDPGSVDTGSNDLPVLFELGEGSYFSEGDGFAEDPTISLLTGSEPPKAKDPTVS
# Procedure, shortened: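 After a 24 h incubation with test chemical, transfected HepG2 cells were harvested for RNA; reporter transcripts were measured by RT-PCR and capillary electrophoresis. Values reflect gain or loss of signal relative to DMSO.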
# [6] = ATG_RORE_CIS: Attagene CIS-FACTORIAL HepG2 Assay for human RAR-related Orphan Receptor Element (RORE) (AID 2282959); conditions: HepG2 Attagene cis-factorial RORE reporter, mRNA; actives raise or lower the signal
# Procedure, shortened: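 Multiplexed reporter assay measuring mRNA induction from a cis promoter element in transiently transfected HepG2 cells after 24 h treatment. Detection via RT-PCR and capillary electrophoresis fluorescence; DMSO serves as baseline.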
# [7] = molecular target: Signal transducer and activator of transcription 3 (Homo sapiens) (UniProt P40763); experiment: ATG_STAT3_CIS: Attagene CIS-FACTORIAL HepG2 Assay for human Signal Transducer and Activator of Transcription 3 (STAT3) (AID 2282963); conditions: HepG2, Attagene cis-factorial STAT3 reporter transcription; actives raise or lower the signal
# Chain of Signal transducer and activator of transcription 3 (Homo sapiens) (P40763 whole entry, looked up, the tested form may be a part): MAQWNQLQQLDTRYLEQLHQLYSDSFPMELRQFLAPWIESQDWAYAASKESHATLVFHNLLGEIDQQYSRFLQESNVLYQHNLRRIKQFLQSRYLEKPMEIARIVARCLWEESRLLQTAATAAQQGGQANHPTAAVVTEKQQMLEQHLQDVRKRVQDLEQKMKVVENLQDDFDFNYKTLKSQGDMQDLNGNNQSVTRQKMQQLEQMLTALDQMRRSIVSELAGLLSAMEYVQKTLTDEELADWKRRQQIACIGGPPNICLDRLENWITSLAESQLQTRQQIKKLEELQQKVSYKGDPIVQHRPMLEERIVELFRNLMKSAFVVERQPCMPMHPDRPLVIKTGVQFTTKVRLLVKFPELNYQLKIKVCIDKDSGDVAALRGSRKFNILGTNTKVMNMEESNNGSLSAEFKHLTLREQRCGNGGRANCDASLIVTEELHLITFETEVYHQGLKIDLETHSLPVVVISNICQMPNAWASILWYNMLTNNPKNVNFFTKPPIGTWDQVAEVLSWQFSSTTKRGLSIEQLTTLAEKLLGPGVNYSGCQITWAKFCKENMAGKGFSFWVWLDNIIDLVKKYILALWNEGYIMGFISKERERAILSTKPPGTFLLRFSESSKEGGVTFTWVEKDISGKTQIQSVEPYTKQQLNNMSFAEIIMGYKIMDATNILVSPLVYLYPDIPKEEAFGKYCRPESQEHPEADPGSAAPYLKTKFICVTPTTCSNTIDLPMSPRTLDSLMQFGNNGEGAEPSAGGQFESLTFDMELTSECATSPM
# Procedure, shortened: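 Fluorescence intensity of 6-FAM-labelled reporter fragments, separated by capillary electrophoresis after RT-PCR, gave the signal. Cells were HepG2 transfected with cis-element reporter units and treated 24 h; fitting was bidirectional relative to DMSO.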
# [8] = ATG_TCF_b_cat_CIS: Attagene CIS-FACTORIAL HepG2 Assay for human T-Cell-Factor with beta-catenin (TCF/b-cat) (AID 2282965); conditions: HepG2 TCF/beta-catenin cis-reporter transcription, actives raise or lower the signal
# Procedure, shortened: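 HepG2 cells transiently transfected with cis-promoter-driven multiplexed reporter units; reporter mRNA measured 24 h after dosing by RT-PCR, FAM labelling, HpaI digestion and capillary electrophoresis. Bidirectional fitting relative to DMSO baseline.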
# [9] = ATG_TAL_CIS: Attagene CIS-FACTORIAL HepG2 Assay for human TAL Basal Promoter (AID 2282966); conditions: HepG2 Attagene cis-factorial TAL promoter reporter; actives raise or lower the signal;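 note: background control endpoint measuring basal TAL promoter reporter mRNA not a specific factor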
# Procedure, shortened: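 Background-control endpoint: basal TAL promoter reporter transcripts in transiently transfected HepG2, measured 24 h after dosing. Read-out by RT-PCR with fluorescent primer extension and capillary electrophoresis; gain or loss of signal fitted relative to DMSO.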
# [10] = ATG_TGFb_CIS: Attagene CIS-FACTORIAL HepG2 Assay for human Transforming Growth Factor (TGF) (AID 2282967); conditions: HepG2 Attagene CIS TGFb reporter, mRNA transcription; actives raise or lower the signal
# Procedure, shortened: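 Transcript-level reporter readout: HepG2 transfectants, 24 h exposure, RNA to cDNA, reporter-specific PCR, fluorescent primer extension, capillary sizing against ROX standards. Gain- or loss-of-signal relative to DMSO.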
# [11] = ATG_VDRE_CIS: Attagene CIS-FACTORIAL HepG2 Assay for human Vitamin D Receptor Element (VDRE) (AID 2282968); conditions: HepG2 VDRE cis-reporter transcription, actives raise or lower the signal
# Procedure, shortened: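 Compounds were applied for 24 h to HepG2 cells transfected with promoter-regulated reporter units. Total RNA was reverse-transcribed, and reporter amplicons were fluorescently labelled and sized by capillary electrophoresis.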
# [12] = molecular target: X-box-binding protein 1 (Homo sapiens) (UniProt P17861); experiment: ATG_Xbp1_CIS: Attagene CIS-FACTORIAL HepG2 Assay for human X-box Binding Protein 1 (XBP1) (AID 2282972); conditions: HepG2 XBP1 cis-element reporter, Attagene multiplex; actives raise or lower the signal
# Chain of X-box-binding protein 1 (Homo sapiens) (P17861 whole entry, looked up): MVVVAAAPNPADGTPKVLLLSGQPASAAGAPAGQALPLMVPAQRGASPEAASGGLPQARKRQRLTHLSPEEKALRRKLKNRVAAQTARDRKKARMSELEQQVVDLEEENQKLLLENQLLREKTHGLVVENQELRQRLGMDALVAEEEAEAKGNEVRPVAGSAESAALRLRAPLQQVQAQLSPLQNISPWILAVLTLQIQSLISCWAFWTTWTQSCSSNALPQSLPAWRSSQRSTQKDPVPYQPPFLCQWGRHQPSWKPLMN
# Procedure, shortened: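 Human hepatoma HepG2, cis-element reporter system, 24 h treatment; mRNA quantified by RT-PCR/CE fluorescence; fit relative to DMSO.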
# [13] = molecular target: Transcriptional activator Myb (Homo sapiens) (UniProt P10242); experiment: ATG_Myb_CIS: Attagene CIS-FACTORIAL HepG2 Assay for human Myeloblastosis (Myb) Proto-Oncogene Transcription Factor (AID 2282986); conditions: HepG2 Attagene CIS-FACTORIAL Myb reporter transcription; actives raise or lower the signal
# Chain of Transcriptional activator Myb (Homo sapiens) (P10242 whole entry, looked up): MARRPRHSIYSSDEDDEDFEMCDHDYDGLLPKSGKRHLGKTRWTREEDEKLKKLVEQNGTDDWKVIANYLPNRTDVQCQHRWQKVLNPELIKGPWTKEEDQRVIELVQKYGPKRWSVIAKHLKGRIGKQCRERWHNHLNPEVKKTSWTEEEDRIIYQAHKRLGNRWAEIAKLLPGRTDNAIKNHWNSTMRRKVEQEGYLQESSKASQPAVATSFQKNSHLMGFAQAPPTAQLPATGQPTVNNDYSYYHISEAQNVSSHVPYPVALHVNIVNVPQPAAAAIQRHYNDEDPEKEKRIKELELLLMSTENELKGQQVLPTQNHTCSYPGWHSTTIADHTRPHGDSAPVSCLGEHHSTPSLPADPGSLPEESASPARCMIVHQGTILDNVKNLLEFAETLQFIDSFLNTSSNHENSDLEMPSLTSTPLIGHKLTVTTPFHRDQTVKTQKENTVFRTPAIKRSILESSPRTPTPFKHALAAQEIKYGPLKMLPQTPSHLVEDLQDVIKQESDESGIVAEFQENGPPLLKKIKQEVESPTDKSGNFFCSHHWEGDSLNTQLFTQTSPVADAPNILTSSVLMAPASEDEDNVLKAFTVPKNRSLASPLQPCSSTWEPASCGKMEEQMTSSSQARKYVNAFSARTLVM
# Procedure, shortened: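 Endogenous transcription factor activity at a Myb-responsive cis element is reported in human liver HepG2 cells after 24 h chemical treatment. Reporter mRNA is detected by RT-PCR and capillary electrophoresis fluorescence, with DMSO as baseline.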
# [14] = molecular target: Nuclear respiratory factor 1 (Homo sapiens) (UniProt Q16656); experiment: ATG_NRF1_CIS: Attagene CIS-FACTORIAL HepG2 Assay for human Nuclear Respiratory Factor 1 (NRF1) Orphan Gene (AID 2282987); conditions: HepG2 NRF1 cis-element reporter, Attagene multiplex; actives raise or lower the signal
# Procedure, shortened: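 Human hepatoma HepG2 cells carrying transfected promoter-regulated reporter units were incubated with test chemicals for 24 h. Reporter transcripts were measured by RT-PCR plus capillary electrophoresis, and endpoints derived by bidirectional fitting with DMSO as baseline.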
# [15] = molecular target: Myc proto-oncogene protein (Homo sapiens) (UniProt P01106); experiment: ATG_Myc_CIS: Attagene CIS-FACTORIAL HepG2 Assay for human Myelocytomatosis (Myc) Proto-Oncogene Transcription Factor (AID 2282990); conditions: HepG2, Attagene cis-reporter transcription factor activity; actives raise or lower the signal
# Chain of Myc proto-oncogene protein (Homo sapiens) (P01106 whole entry, looked up): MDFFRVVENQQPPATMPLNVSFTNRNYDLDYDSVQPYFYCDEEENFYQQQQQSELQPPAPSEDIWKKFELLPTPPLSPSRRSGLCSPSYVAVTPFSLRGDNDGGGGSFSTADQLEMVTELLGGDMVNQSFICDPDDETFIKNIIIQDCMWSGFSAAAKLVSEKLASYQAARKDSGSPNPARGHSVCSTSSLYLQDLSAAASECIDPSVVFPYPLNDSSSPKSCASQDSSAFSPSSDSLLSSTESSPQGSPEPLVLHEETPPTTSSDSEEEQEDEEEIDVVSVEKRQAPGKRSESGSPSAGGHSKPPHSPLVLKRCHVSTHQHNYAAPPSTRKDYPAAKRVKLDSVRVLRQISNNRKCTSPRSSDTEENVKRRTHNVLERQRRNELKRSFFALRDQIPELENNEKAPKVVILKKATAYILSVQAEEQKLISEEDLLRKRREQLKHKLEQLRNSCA
# Procedure, shortened: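 Transiently transfected HepG2 cells bearing cis-promoter reporter units for endogenous transcription factors; 24 h exposure. Reporter mRNA measured by RT-PCR, 6-FAM primer extension, HpaI cut and capillary electrophoresis; bidirectional fit relative to DMSO.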
# [16] = ATG_NRF2_ARE_CIS: Attagene CIS-FACTORIAL HepG2 Assay for human Nuclear Factor Erythroid 2 Related Factor 2 (NFR2) response to Antioxidant Response Elements (ARE) (AID 2282992); conditions: HepG2 Attagene ARE/NRF2 reporter, transcription factor activity; actives raise or lower the signal
# Procedure, shortened: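 Fluorescence intensity of reporter-specific cDNA fragments, separated by capillary electrophoresis, reflects mRNA induction in transfected HepG2 cells at 24 h. Activity is fitted bidirectionally, DMSO serving as baseline.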
# [17] = ATG_Oct_MLP_CIS: Attagene CIS-FACTORIAL HepG2 Assay for human Octamer-Binding Transcription Factor (Oct) (AID 2282993); conditions: HepG2 Attagene cis-factorial Oct reporter, mRNA; actives raise or lower the signal
# Procedure, shortened: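 Cells of the HepG2 line express promoter-controlled reporter sequences whose mRNA levels, after 24 h treatment, are measured by RT-PCR and capillary electrophoresis. Increases and decreases are scored relative to DMSO.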
# [18] = molecular target: Cellular tumor antigen p53 (Homo sapiens) (UniProt P04637); experiment: ATG_p53_CIS: Attagene CIS-FACTORIAL HepG2 Assay for human p53 Transcription Factor (AID 2282994); conditions: HepG2 p53 cis-element reporter, Attagene mRNA; actives raise or lower the signal
# Chain of Cellular tumor antigen p53 (Homo sapiens) (P04637 whole entry, looked up): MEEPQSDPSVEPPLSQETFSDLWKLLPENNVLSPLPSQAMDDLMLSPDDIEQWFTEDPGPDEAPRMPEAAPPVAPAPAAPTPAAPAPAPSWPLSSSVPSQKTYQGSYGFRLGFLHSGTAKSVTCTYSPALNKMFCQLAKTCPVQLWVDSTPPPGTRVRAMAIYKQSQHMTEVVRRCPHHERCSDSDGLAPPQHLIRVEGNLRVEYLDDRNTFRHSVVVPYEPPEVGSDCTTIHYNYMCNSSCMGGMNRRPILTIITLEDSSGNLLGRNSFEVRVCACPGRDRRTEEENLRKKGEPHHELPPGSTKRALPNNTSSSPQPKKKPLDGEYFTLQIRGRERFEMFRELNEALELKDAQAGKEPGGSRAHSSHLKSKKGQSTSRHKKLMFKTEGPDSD
# Procedure, shortened: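 Transiently transfected HepG2 (multiple cis reporter transcription units); exposure 24 h; reporter RNA via RT-PCR, 6-FAM extension, 2 h HpaI digest at 37 C, CE detection; DMSO baseline.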
# [19] = molecular target: Nuclear receptor subfamily 1 group I member 2 (Homo sapiens) (UniProt O75469); experiment: ATG_PXR_TRANS: Attagene TRANS-FACTORIAL HepG2 Assay for human Pregnane X Receptor (PXR) (AID 2283008; active = hit-call score of the fitted dose curve at least 0.9, where 1 is the maximum)
# Chain of Nuclear receptor subfamily 1 group I member 2 (Homo sapiens) (O75469 whole entry, looked up, the tested form may be a part): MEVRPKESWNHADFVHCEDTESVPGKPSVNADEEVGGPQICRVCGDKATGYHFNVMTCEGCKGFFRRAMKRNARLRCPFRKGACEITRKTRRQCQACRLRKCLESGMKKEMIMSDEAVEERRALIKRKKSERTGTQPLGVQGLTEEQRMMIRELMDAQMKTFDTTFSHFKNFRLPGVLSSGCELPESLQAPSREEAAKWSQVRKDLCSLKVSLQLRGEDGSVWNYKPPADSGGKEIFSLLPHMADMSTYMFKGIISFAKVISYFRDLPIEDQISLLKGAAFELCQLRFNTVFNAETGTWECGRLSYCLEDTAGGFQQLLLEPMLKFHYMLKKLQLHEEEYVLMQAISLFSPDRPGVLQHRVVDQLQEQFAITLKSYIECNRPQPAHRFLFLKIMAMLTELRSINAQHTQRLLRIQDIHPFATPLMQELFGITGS
# Procedure, shortened: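 Transient HepG2 transfectants carrying multiplexed reporter transcription units; PXR activity read through a Gal4 chimera. 24 h exposure. RT-PCR/CE fluorescence; upward curve fit referenced to DMSO.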
# [20] = ATG_XTT_Cytotoxicity: Cytotoxicity Assessment in the Attagene TRANS-FACTORIAL HepG2 Assay (AID 2283584; active = hit-call score of the fitted dose curve at least 0.9, where 1 is the maximum)
# Procedure, shortened: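 Viability endpoint from XTT after 24 h chemical exposure of reporter-transfected human HepG2 liver cells; signal loss fitted relative to DMSO negative control.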
compound,measurement,setting,value
CC(C)=CCOC(=O)c1ccccc1,outcome,[1],inactive
same,outcome,[2],inactive
same,outcome,[3],inactive
same,outcome,[4],inactive
same,outcome,[5],inactive
same,outcome,[6],inactive
same,outcome,[7],inactive
same,outcome,[8],inactive
same,outcome,[9],inactive
same,outcome,[10],inactive
same,outcome,[11],inactive
same,outcome,[12],inactive
same,outcome,[13],inactive
same,outcome,[14],inactive
same,outcome,[15],inactive
same,outcome,[16],inactive
same,outcome,[17],inactive
same,outcome,[18],inactive
same,outcome,[19],inactive
same,outcome,[20],inactive
O=C(O)c1cc(Cl)cc(Cl)c1O,outcome,[1],inactive
same,outcome,[3],inactive
same,outcome,[4],inactive
same,outcome,[5],inactive
same,outcome,[6],inactive
same,outcome,[7],inactive
same,outcome,[8],inactive
same,outcome,[9],inactive
same,outcome,[10],inactive
same,outcome,[11],inactive
same,outcome,[12],inactive
same,outcome,[13],inactive
same,outcome,[14],inactive
same,outcome,[15],inactive
same,outcome,[16],inactive
same,outcome,[17],inactive
same,outcome,[18],inactive
same,outcome,[19],inactive
same,outcome,[20],inactive
COc1ccccc1OCC(O)CO (stereo not drawn),outcome,[1],inactive
same,outcome,[2],inactive
same,outcome,[3],inactive
same,outcome,[6],inactive
same,outcome,[7],inactive
same,outcome,[8],inactive
same,outcome,[9],inactive
same,outcome,[10],inactive
same,outcome,[11],inactive
same,outcome,[12],inactive
same,outcome,[13],inactive
same,outcome,[14],inactive
same,outcome,[15],inactive
same,outcome,[16],inactive
same,outcome,[17],inactive
same,outcome,[18],inactive
same,outcome,[19],inactive
same,outcome,[20],inactive
Cc1cc(C)c(S(=O)(=O)O)cc1N=Nc1cc(S(=O)(=O)O)c2ccccc2c1O,outcome,[1],inactive
same,outcome,[2],inactive
same,outcome,[3],inactive
same,outcome,[4],inactive
same,outcome,[5],inactive
same,outcome,[6],inactive
same,outcome,[7],inactive
same,outcome,[8],inactive
same,outcome,[9],inactive
same,outcome,[10],inactive
same,outcome,[11],inactive
same,outcome,[12],inactive
same,outcome,[13],inactive
same,outcome,[14],inactive
same,outcome,[15],inactive
same,AC50,[16],72.2 µM (active)
same,outcome,[18],inactive
same,outcome,[19],inactive
same,outcome,[20],inactive
F[B-](F)(F)F,outcome,[1],inactive
same,outcome,[2],inactive
same,outcome,[3],inactive
same,outcome,[4],inactive
same,outcome,[5],inactive
same,outcome,[6],inactive
same,outcome,[7],inactive
same,outcome,[8],inactive
same,outcome,[9],inactive
same,outcome,[10],inactive
same,outcome,[11],inactive
same,outcome,[12],inactive
same,outcome,[13],inactive
same,outcome,[14],inactive
same,outcome,[15],inactive
same,outcome,[16],inactive
same,outcome,[17],inactive
same,outcome,[19],inactive
CC=CC(=O)O,outcome,[1],inactive
same,outcome,[2],inactive
same,outcome,[3],inactive
same,AC50,[4],56 µM (active)
same,outcome,[5],inactive
same,outcome,[6],inactive
same,outcome,[7],inactive
same,outcome,[8],inactive
same,outcome,[9],inactive
same,outcome,[10],inactive
same,outcome,[11],inactive
same,outcome,[12],inactive
same,outcome,[13],inactive
same,outcome,[14],inactive
same,outcome,[15],inactive
same,outcome,[16],inactive
same,outcome,[17],inactive
same,outcome,[19],inactive
same,outcome,[20],inactive
NC(=O)c1ccc([N+](=O)[O-])cc1Cl,outcome,[1],inactive
same,outcome,[2],inactive
same,outcome,[3],inactive
same,outcome,[4],inactive
same,outcome,[5],inactive
same,outcome,[6],inactive
same,outcome,[7],inactive
same,outcome,[8],inactive
same,outcome,[9],inactive
same,outcome,[10],inactive
same,outcome,[11],inactive
same,outcome,[12],inactive
same,outcome,[13],inactive
same,outcome,[14],inactive
same,outcome,[15],inactive
same,outcome,[16],inactive
same,outcome,[17],inactive
same,outcome,[18],inactive
same,outcome,[19],inactive
same,outcome,[20],inactive
